The results in this text go back to PubChem BioAssay (Tox21).

Molecules are shown by their SMILES. Where “and” joins values, the source holds several entries; their conditions need not be identical. Equal values may be shown once. A number with no mark means an inactive call. Results filed as inconclusive are left out. Calls of active or inactive are those of the source. The call rests on the fitted dose curve.

The target in test [1] is Acetylcholinesterase (Homo sapiens) (UniProt P22303). Put plainly: Acetylcholinesterase (AChE) small molecule antagonists: colormetric cell-based qHTS assay (AID 1347395). Further: nearly all actives have a fitted effect of over 30% in size. Further: potency means the concentration at half of the fitted maximal effect. The method, boiled down: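 SH-SY5Y cells; cpd 30 min 37 C; + DTNB/acetylthiocholine, 90 min 37 C; colorimetric thiocholine read; qHTS.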
For test [2] the target is unchanged. The experiment in a line: Acetylcholinesterase (AChE) small molecule antagonists: enzyme-based qHTS assay (AID 1347397). Further: nearly all actives have a fitted effect of over 55% in size. Further: potency means the concentration at half of the fitted maximal effect. The note with it: Potency: AChE enzyme activity inhibition; outcome: AChE enzyme activity inhibition. The method in brief:
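Absorbance-based detection of thiocholine with DTNB served as the read-out. Recombinant human AChE was exposed to compound for 30 min at RT before a 10 min RT incubation with acetylthiocholine.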

The target is the same in test [3]. The experiment in a line: Acetylcholinesterase (AChE) small molecule antagonists: fluorescence cell-based qHTS assay (AID 1347398). Further: nearly all actives have a fitted effect of over 50% in size. Further: potency means the concentration at half of the fitted maximal effect. The note with it: Potency: AChE activity; outcome: AChE activity. The method in brief:
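Fluorimetric cell-based assay: intact SH-SY5Y cells, 30 min compound preincubation at 37 C, acetylthiocholine substrate with thiol probe Thiolite Green, 40 min RT development, fluorescence 490/520 nm.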

For test [4] the target is unchanged. Put plainly: Acetylcholinesterase (AChE) small molecule antagonists: enzyme-based qHTS assay with human liver microsomes (AID 1347399). Further: nearly all actives have a fitted effect of over 60% in size. The note with it: Potency: qHTS inhibition; outcome: qHTS inhibition. The method in brief:
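Recombinant human AChE (50 mU/mL in the enzyme mix) and human liver microsomes (0.25 mg/mL final) were preincubated with compound and NADPH (0.25 mg/mL final) for 30 min at 37 C. Acetylthiocholine/DTNB was then added; thiocholine was read colorimetrically after 10 min at room temperature.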
Background: In qHTS, concentration-response curves come from the screen itself.
On the % scale 0 is the no-effect control and ±100 the full control effect.

Sequence of Acetylcholinesterase (Homo sapiens) (P22303 whole entry, looked up): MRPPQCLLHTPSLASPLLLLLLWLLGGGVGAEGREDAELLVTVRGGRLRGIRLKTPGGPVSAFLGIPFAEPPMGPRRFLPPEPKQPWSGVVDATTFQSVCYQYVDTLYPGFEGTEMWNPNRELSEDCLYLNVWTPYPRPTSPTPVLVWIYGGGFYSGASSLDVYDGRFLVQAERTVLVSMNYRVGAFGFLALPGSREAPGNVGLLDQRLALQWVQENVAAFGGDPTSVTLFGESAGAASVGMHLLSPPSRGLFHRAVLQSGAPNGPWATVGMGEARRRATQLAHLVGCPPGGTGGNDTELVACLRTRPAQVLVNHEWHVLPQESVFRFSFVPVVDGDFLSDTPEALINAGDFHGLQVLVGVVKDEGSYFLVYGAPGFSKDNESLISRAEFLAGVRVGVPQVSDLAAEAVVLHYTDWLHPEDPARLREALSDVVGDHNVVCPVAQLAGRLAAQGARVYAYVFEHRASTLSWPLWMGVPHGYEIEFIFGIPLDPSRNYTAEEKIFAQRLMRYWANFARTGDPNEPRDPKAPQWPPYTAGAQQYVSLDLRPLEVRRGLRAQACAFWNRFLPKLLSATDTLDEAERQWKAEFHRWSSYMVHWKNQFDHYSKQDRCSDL

Take `CN1C(C)(C)CC(O)CC1(C)C`: the Potency result in test [1], in test [2], in test [3] and in test [4] was “inactive” each time.
Turning to `O=S(=O)(O)c1cc(Cl)c(Cl)cc1Cl`, the Potency result in test [1], in test [2], in test [3] and in test [4] was “inactive” each time.
As to `CCCCCC[C@@H](O)C/C=C\CCCCCCCC(=O)OCC(O)CO` (stereo not given in full), the Potency entry in test [1], in test [2], in test [3] and in test [4] was “inactive” throughout.
As for `CC(=O)[C@@]1(O)CC[C@H]2[C@@H]3C[C@H](C)C4=CC(=O)CC[C@]4(C)[C@H]3CC[C@@]21C`, the Potency result in test [1], in test [2], in test [3] and in test [4] was “inactive” throughout.
On to `O=C(O)CN(CC(=O)O)CC(=O)O`, for which the Potency result in test [1], in test [2], in test [3] and in test [4] was “inactive” each time.
Regarding `C=C(C#N)C(=O)OCC`, the Potency result in test [1], in test [2], in test [3] and in test [4] was “inactive” throughout.
With `O=C(OCCCCCOC(=O)c1ccccc1)c1ccccc1`, the Potency result in test [1], in test [2], in test [3] and in test [4] was “inactive” throughout.
As for `O=C(c1ccccc1)c1cccc(O)c1`, the Potency entry in test [1], in test [2], in test [3] and in test [4] was “inactive” each time.
Take `OCCc1ccccn1`: the Potency result in test [1], in test [2], in test [3] and in test [4] was “inactive” throughout.
Consider `COc1ccc(/C(C)=C/C(=O)O)c(OC)c1`, for which the Potency entry in test [1], in test [2], in test [3] and in test [4] was “inactive” in each case.
Regarding `O=C1CC(c2ccc(Cl)cc2)CC(=O)N1`, the Potency entry in test [1], in test [2], in test [3] and in test [4] was “inactive” each time.
As for `CC/C=C\CCO`, the Potency entry in test [1], in test [2], in test [3] and in test [4] was “inactive” in each case.
Regarding `CCCCCCCN`, the Potency entry in test [1], in test [2], in test [3] and in test [4] was “inactive” throughout.
Consider `c1cc2ccc3ccc4ccc5cccc6c(c1)c2c3c4c56`, for which the activity, negative = inhibition in test [1] is 3.35% [at 4.07 µM]. Further, the results for the activity change, negative = inhibition in test [2], in test [3] and in test [4] were 0.28% [at 4.07 µM], 9.19% [at 3.98 µM] and 0.324% [at 4.07 µM], respectively.
Take `C[C@H]1C[C@H]2[C@@H]3CCC4=CC(=O)C=C[C@]4(C)[C@H]3C(=O)C[C@]2(C)[C@@]1(O)C(=O)CO`: the Potency result in test [1], in test [2], in test [3] and in test [4] was “inactive” each time.
As for `O=C(COc1ccc(Cl)cc1)N1CCN(Cc2ccc3c(c2)OCO3)CC1`, the Potency result in test [1], in test [2], in test [3] and in test [4] was “inactive” throughout.
With `CSCCC=O`, the Potency result in test [1], in test [2], in test [3] and in test [4] was “inactive” throughout.
With `Nc1cc([N+](=O)[O-])ccc1C(=O)O`, the Potency entry in test [1], in test [2], in test [3] and in test [4] was “inactive” in each case.
Consider `COC(=O)c1nc(Cl)c(Cl)nc1N`, for which the Potency entry in test [1], in test [2], in test [3] and in test [4] was “inactive” each time.
Turning to `COC(=O)c1ccc(C)cc1`, the Potency entry in test [1], in test [2], in test [3] and in test [4] was “inactive” throughout.
As for `CC(C)(O)c1coc(S(=O)(=O)NC(=O)Nc2c3c(cc4c2CCC4)CCC3)c1`, the Potency entry in test [1], in test [2], in test [3] and in test [4] was “inactive” throughout.
On to `C[C@@H]1C[C@H]2[C@@H]3CCC4=CC(=O)C=C[C@]4(C)[C@@]3(F)[C@@H](O)C[C@]2(C)[C@@]1(O)C(=O)COP(=O)(O)O`, for which the Potency result in test [1], in test [2], in test [3] and in test [4] was “inactive” throughout.
On to `O=C(OCCOCCOCCOC(=O)c1ccccc1)c1ccccc1`, for which the Potency result in test [1], in test [2], in test [3] and in test [4] was “inactive” each time.
Regarding `O=C(O)C(S)C(S)C(=O)O` (stereo not given), the Potency result in test [1], in test [2], in test [3] and in test [4] was “inactive” each time.
On to `CN1N=C(C(N)=O)CCC1=O`, for which the Potency result in test [1], in test [2], in test [3] and in test [4] was “inactive” throughout.
Turning to `C[Si](C)O[Si](C)C`, the Potency entry in test [1], in test [2], in test [3] and in test [4] was “inactive” in each case.
Take `CC(=O)CCC=C(C)C`: the Potency result in test [1], in test [2], in test [3] and in test [4] was “inactive” each time.
`CCCCN(CCO)CCCC`: the Potency result in test [1], in test [2], in test [3] and in test [4] was “inactive” in each case.
`CCOC(=O)C1=C(C)NC(C)=C(C(=O)OCC)C1c1ccccc1/C=C/C(=O)OC(C)(C)C`: the Potency entry in test [1], in test [2], in test [3] and in test [4] was “inactive” each time.
With `Cc1ccc([N+](=O)[O-])c(N)c1`, the Potency result in test [1], in test [2], in test [3] and in test [4] was “inactive” throughout.
Take `Oc1c(I)cc(Cl)c2cccnc12`: the Potency entry in test [1], in test [2], in test [3] and in test [4] was “inactive” in each case.
Take `Nc1ccc(N)c(Cl)c1`: the Potency in test [1] was 8.92 µM (active) and 22.4 µM (active); in test [2] it was 8.92 µM (active) and 8.94 µM (active); in test [3], 5.63 µM (active) and 10 µM (active). The Potency entry in test [4] is “inactive”.
For the molecule `C/C=C(\C)C=O`, the Potency result in test [1], in test [2], in test [3] and in test [4] was “inactive” in each case.
For the molecule `CCCCCCOc1ccc(O)cc1`, the Potency entry in test [1], in test [2], in test [3] and in test [4] was “inactive” throughout.
Regarding `C[C@]12CC[C@H]3[C@@H](CCC4=CC(=O)CC[C@@]43C)[C@@H]1CC[C@@H]2C(=O)CO`, the Potency result in test [1], in test [2], in test [3] and in test [4] was “inactive” throughout.
On to `CC(C)(C)c1cccc(O)c1`, for which the Potency entry in test [1], in test [2], in test [3] and in test [4] was “inactive” throughout.
For `Nc1c[n+](N2CCOCC2)no1`, the Potency entry in test [1], in test [2], in test [3] and in test [4] was “inactive” in each case.
Regarding `CN1CCN(N)CC1`, the Potency result in test [1], in test [2], in test [3] and in test [4] was “inactive” each time.
On to `CC(C)C(=O)c1ccccc1`, for which the Potency entry in test [1], in test [2], in test [3] and in test [4] was “inactive” throughout.
As to `Cc1ccc(Br)cc1`, the Potency entry in test [1], in test [2], in test [3] and in test [4] was “inactive” throughout.
Consider `CCCOC(C)=O`, for which the Potency entry in test [1], in test [2], in test [3] and in test [4] was “inactive” each time.
As to `O=CC1CC=CCC1` (stereo not given), the Potency result in test [1], in test [2], in test [3] and in test [4] was “inactive” throughout.
As for `O=C(O)c1ccc(S(=O)(=O)N(Cl)Cl)cc1`, the Potency result in test [1], in test [2], in test [3] and in test [4] was “inactive” throughout.
Regarding `C=CC(=O)OCCC#N`, the Potency entry in test [1], in test [2], in test [3] and in test [4] was “inactive” each time.
Take `CCCCCC/C=C/C(=O)OC`: the Potency entry in test [1], in test [2], in test [3] and in test [4] was “inactive” each time.
In the case of `OCCCCC(O)CO` (stereo not given), the Potency entry in test [1], in test [2], in test [3] and in test [4] was “inactive” throughout.
Consider `Clc1ccc2c(Cl)ccnc2c1`, for which the Potency entry in test [1], in test [2], in test [3] and in test [4] was “inactive” throughout.
Regarding `CC(=O)c1ccc2ccc3ccccc3c2c1`, the Potency result in test [1], in test [2], in test [3] and in test [4] was “inactive” each time.
On to `CN1CCC(OC(c2ccccc2)c2ccccc2)CC1`, for which the Potency entry in test [1], in test [2], in test [3] and in test [4] was “inactive” throughout.
Turning to `CCCCC(CC)CCC(CC(C)C)OS(=O)(=O)O` (stereo not given), the Potency result in test [1], in test [2], in test [3] and in test [4] was “inactive” in each case.
Regarding `N[C@H](Cc1c[nH]c2ccccc12)C(=O)O`, the Potency entry in test [1], in test [2], in test [3] and in test [4] was “inactive” throughout.
As for `CCCc1cc(=O)[nH]c(=S)[nH]1`, the Potency result in test [1], in test [2], in test [3] and in test [4] was “inactive” each time.
With `c1ccc2sc(SSc3nc4ccccc4s3)nc2c1`, the activity, negative = inhibition in test [1] is -2.2% [at 23.6 µM]. Moreover, the activity change, negative = inhibition in test [2] is 0.97% [at 23.6 µM]; in test [3] it was 3.45% [at 23.8 µM]; in test [4] it was -1.01% [at 23.6 µM].
Turning to `C/C=C/CO`, the Potency entry in test [1], in test [2], in test [3] and in test [4] was “inactive” throughout.
With `c1ccc2c(c1)CCC2`, the Potency result in test [1], in test [2], in test [3] and in test [4] was “inactive” in each case.
Consider `COC(=O)c1ccc(C(=O)OC)c(C(=O)OC)c1`, for which the Potency result in test [1], in test [2], in test [3] and in test [4] was “inactive” in each case.
`CN1CCC[C@@H]1c1cccnc1`: the Potency entry in test [1], in test [2], in test [3] and in test [4] was “inactive” throughout.
Take `Cc1ccc(C(=O)O)cc1`: the Potency entry in test [1], in test [2], in test [3] and in test [4] was “inactive” throughout.
In the case of `CC(C)C(C)(C)C(C)(C)C(C)(C)S`, the Potency result in test [1], in test [2], in test [3] and in test [4] was “inactive” throughout.
With `CC(C)OC(=O)C(C(=O)OC(C)C)=C1SC=CS1`, the Potency entry in test [1], in test [2], in test [3] and in test [4] was “inactive” throughout.
